# Tested on: CAMK2B
# Conditions: concentration: 1 μM, replicates: in singlicate; n = 1
# 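Further: KINOMEscan kinase panel screen.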
row,Compound,%Inh
1,Cc1cccc(-c2cc(-c3c[nH]nc3-c3ccccn3)ccn2)c1 [GW679395],0%
2,COc1ccc(-c2coc3ccc(-c4nnc(SCc5cccc(C#N)c5)o4)cc23)cc1,0%
3,COc1ccc(CNC(=O)NC2CCN(c3ccnc(Nc4ccc(F)cc4)n3)C2)cc1 (stereo not drawn) [GSK1379706],0%
4,COc1cc2ncn(-c3cc(OCc4ccncc4Br)c(C(N)=O)s3)c2cc1OC [GW854278],46%
5,Cc1nnc(-c2ccc(C)c(-c3ccc(C(=O)O)cc3)c2)o1 [GW608005],0%
6,COc1cc2ncn(-c3cc(OCCCc4ccccc4)c(C(N)=O)s3)c2cc1OC [GSK205189],0%
7,Cc1cc(Nc2nc(-c3cccc(C)n3)nc3ccccc23)ccn1 [GW872411],0%
8,Cc1ccc(-c2ccc3c(ccc4sc5c(c43)NC[C@@H](C)N=C5N(C)C)n2)cn1,0%
9,CCc1ccc(-c2ccc3c(c2)-c2nn(C)cc2S(=O)(=O)N3C)cc1,19%
10,Nc1n[nH]c2ncc(-c3ccccc3)cc12 [SB-517081],0%
11,Nc1ncnc2c1ncn2-c1cccc2ccccc12 [SKF-97184],0%
12,O=C(NCCNc1ccnc(Nc2ccc(F)cc2)n1)Nc1ccc2c(c1)OCO2 [GSK1379882],0%
13,O=C(Nc1n[nH]c2nc(-c3ccccc3)c(Br)cc12)C1CC1 [SB-708998],0%
14,Cl.NS(=O)(=O)c1cccc(Nc2cc(-c3ccc(F)cc3)n[nH]2)c1 [GW824645],0%
15,O=C(Nc1ccc2c(c1)OCO2)NC1CCN(c2ccnc(NCc3ccc(F)cc3)n2)CC1 [GSK1379859],0%
16,CC(C)(C)c1ccc(C(=O)Nc2cn3cc(-c4ccccc4)ccc3n2)cc1,0%
17,C[C@@H]1CC[C@H](C(=O)NC2CCCCC2)CN1c1cc(-c2ccc3c(N)n[nH]c3c2)nc(N)n1 [GSK2291363],16%
18,O=C(Nc1n[nH]c2nc(-c3ccccc3)c(Cl)cc12)C1CC1 [SB-734909],0%

row,Compound,%Inh
1,COC(=O)c1c(-c2ccccc2)c2cc(Br)ccc2c(=O)n1Cc1ccc(NC(=O)CCC(=O)O)cc1,0%
2,O=C(Nc1n[nH]c2cc(-c3ccccc3F)ccc12)C1CC1 [SB-733371],0%
3,Cc1nc(N(C)[C@H]2CN(C(=O)CC#N)CC[C@H]2C)c2cc[nH]c2n1,5%
4,Cc1nn2c(=O)cc(N3CCOCC3)nc2n1Cc1cccc(Cl)c1Cl [GSK2342769],0%
5,Cc1cccc(-c2nc(Nc3ccc4c(cnn4C)c3)c3ccccc3n2)n1 [GW876731],8%
6,FC(F)(F)c1ccc(-c2ncn(CCCN3CCOCC3)c2-c2ccncc2)cc1 [SB-217780],0%
7,COc1cc(Nc2ccnc3ccc(C(F)(F)F)cc23)cc(OC)c1OC [GW577382],0%
8,CCS(=O)c1ccc(-c2coc3ccc(-c4nnc(C)o4)cc23)cc1 (stereo not drawn),3%
9,O=c1cc(N2CCOCC2)nc2n(Cc3ccc(F)c(Cl)c3)ccn12 [GSK2297099],0%
10,CCC(=O)c1c(-c2ccccc2)c2cc(Cl)ccc2c(=O)n1Cc1cc(S(C)(=O)=O)n(CCC(C)(C)O)n1,0%
11,Cn1c(=O)c(F)c(Nc2ccc(I)cc2F)c2c(=O)n(OC[C@H](O)CO)cnc21,12%
12,COc1cc(OC)cc(-c2cc3cnc(N)nc3nc2NC(=O)NC(C)(C)C)c1,0%
13,Fc1cccc(CSc2nnc(-c3ccc4c(c3)CCO4)o2)c1,24%
14,COc1cc(Nc2nccc(N3CCC(NC(=O)C4COc5ccccc5O4)C3)n2)cc(OC)c1OC (stereo not drawn) [GSK1379761],0%
15,O=C1NC(=O)C(c2ccccc2)=C1Nc1cccc(O)c1 [SB-390534],0%
16,CN(C)c1cc(-c2ccc3c(N)n[nH]c3c2)nc(N)n1 [GSK2219329],0%
17,Cc1ccc(Oc2ccc(Nc3ncnc4cc[nH]c34)cc2C)cn1,0%
18,CN1C(=O)C(Nc2ccccc2)=C(c2ccccc2)C1=O [SB-300079],0%

# Tested on: CAMK2D
# Conditions: concentration: 1 μM, replicates: in singlicate; n = 1
row,Compound,%Inh
1,Cc1cccc(-c2cc(-c3c[nH]nc3-c3ccccn3)ccn2)c1 [GW679395],5%
2,COc1ccc(-c2coc3ccc(-c4nnc(SCc5cccc(C#N)c5)o4)cc23)cc1,7%
3,COc1ccc(CNC(=O)NC2CCN(c3ccnc(Nc4ccc(F)cc4)n3)C2)cc1 (stereo not drawn) [GSK1379706],18%
4,COc1cc2ncn(-c3cc(OCc4ccncc4Br)c(C(N)=O)s3)c2cc1OC [GW854278],17%
5,Cc1nnc(-c2ccc(C)c(-c3ccc(C(=O)O)cc3)c2)o1 [GW608005],0%
6,COc1cc2ncn(-c3cc(OCCCc4ccccc4)c(C(N)=O)s3)c2cc1OC [GSK205189],16%
7,Cc1cc(Nc2nc(-c3cccc(C)n3)nc3ccccc23)ccn1 [GW872411],0%
8,Cc1ccc(-c2ccc3c(ccc4sc5c(c43)NC[C@@H](C)N=C5N(C)C)n2)cn1,0%
9,CCc1ccc(-c2ccc3c(c2)-c2nn(C)cc2S(=O)(=O)N3C)cc1,25%
10,Nc1n[nH]c2ncc(-c3ccccc3)cc12 [SB-517081],11%
11,Nc1ncnc2c1ncn2-c1cccc2ccccc12 [SKF-97184],0%
12,O=C(NCCNc1ccnc(Nc2ccc(F)cc2)n1)Nc1ccc2c(c1)OCO2 [GSK1379882],4%
13,O=C(Nc1n[nH]c2nc(-c3ccccc3)c(Br)cc12)C1CC1 [SB-708998],4%
14,Cl.NS(=O)(=O)c1cccc(Nc2cc(-c3ccc(F)cc3)n[nH]2)c1 [GW824645],0%
15,O=C(Nc1ccc2c(c1)OCO2)NC1CCN(c2ccnc(NCc3ccc(F)cc3)n2)CC1 [GSK1379859],7%
16,CC(C)(C)c1ccc(C(=O)Nc2cn3cc(-c4ccccc4)ccc3n2)cc1,0%
17,C[C@@H]1CC[C@H](C(=O)NC2CCCCC2)CN1c1cc(-c2ccc3c(N)n[nH]c3c2)nc(N)n1 [GSK2291363],18%
18,O=C(Nc1n[nH]c2nc(-c3ccccc3)c(Cl)cc12)C1CC1 [SB-734909],0%

row,Compound,%Inh
1,COC(=O)c1c(-c2ccccc2)c2cc(Br)ccc2c(=O)n1Cc1ccc(NC(=O)CCC(=O)O)cc1,3%
2,O=C(Nc1n[nH]c2cc(-c3ccccc3F)ccc12)C1CC1 [SB-733371],0%
3,Cc1nc(N(C)[C@H]2CN(C(=O)CC#N)CC[C@H]2C)c2cc[nH]c2n1,0%
4,Cc1nn2c(=O)cc(N3CCOCC3)nc2n1Cc1cccc(Cl)c1Cl [GSK2342769],1%
5,Cc1cccc(-c2nc(Nc3ccc4c(cnn4C)c3)c3ccccc3n2)n1 [GW876731],2%
6,FC(F)(F)c1ccc(-c2ncn(CCCN3CCOCC3)c2-c2ccncc2)cc1 [SB-217780],3%
7,COc1cc(Nc2ccnc3ccc(C(F)(F)F)cc23)cc(OC)c1OC [GW577382],5%
8,CCS(=O)c1ccc(-c2coc3ccc(-c4nnc(C)o4)cc23)cc1 (stereo not drawn),0%
9,O=c1cc(N2CCOCC2)nc2n(Cc3ccc(F)c(Cl)c3)ccn12 [GSK2297099],23%
10,CCC(=O)c1c(-c2ccccc2)c2cc(Cl)ccc2c(=O)n1Cc1cc(S(C)(=O)=O)n(CCC(C)(C)O)n1,24%
11,Cn1c(=O)c(F)c(Nc2ccc(I)cc2F)c2c(=O)n(OC[C@H](O)CO)cnc21,9%
12,COc1cc(OC)cc(-c2cc3cnc(N)nc3nc2NC(=O)NC(C)(C)C)c1,4%
13,Fc1cccc(CSc2nnc(-c3ccc4c(c3)CCO4)o2)c1,0%
14,COc1cc(Nc2nccc(N3CCC(NC(=O)C4COc5ccccc5O4)C3)n2)cc(OC)c1OC (stereo not drawn) [GSK1379761],9%
15,O=C1NC(=O)C(c2ccccc2)=C1Nc1cccc(O)c1 [SB-390534],62%
16,CN(C)c1cc(-c2ccc3c(N)n[nH]c3c2)nc(N)n1 [GSK2219329],0%
17,Cc1ccc(Oc2ccc(Nc3ncnc4cc[nH]c34)cc2C)cn1,0%
18,CN1C(=O)C(Nc2ccccc2)=C(c2ccccc2)C1=O [SB-300079],0%

# From paper PMC5540273 (PLoS ONE, 2017)
